# DAX1 inh-1 – inhibits human nuclear receptor DAX1 | P51843 | HEK293 Gal4-DAX1 luciferase reporter, luminescence | inhibition, % at 6.75 µM | hit rate 0.99% among 340,000 | AID 504766;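 active = inhibition above the mean over all tested compounds plus 3 SD, cut at about 4.2% in these data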;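 also: 0% = DAX1-transfected cells with DMSO and 100% = empty-vector control cells with DMSO; inhibition shows as a rise in luminescence from relieved DAX1 repression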
# Target sequence (P51843 207-470 limits assumed): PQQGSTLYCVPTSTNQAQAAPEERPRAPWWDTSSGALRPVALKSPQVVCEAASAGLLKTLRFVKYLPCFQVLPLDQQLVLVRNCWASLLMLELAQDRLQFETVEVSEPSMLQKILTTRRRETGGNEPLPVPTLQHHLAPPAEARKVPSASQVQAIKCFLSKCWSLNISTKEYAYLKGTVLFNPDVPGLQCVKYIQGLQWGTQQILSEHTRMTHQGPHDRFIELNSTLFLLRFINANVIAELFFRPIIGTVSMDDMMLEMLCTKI
# ssDAF-12 act – activates DAF-12 receptor from parasite S. stercoralis; HEK293 ssDAF-12/GRIP1 lit1-tk-luc reporter, luminescence; % of 3 µM dafachronic acid response; activation, % at 6.8 µM; hit rate 1% among 370,000; AID 652126;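 active = activation above the mean over all tested compounds plus 3 SD, cut at about 0.9% in these data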;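 also: 0% = DMSO-only wells and 100% = 3 µM delta7-dafachronic acid wells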
# hcDAF-12 act – H. contortus DAF-12 activation, primary screen. HEK293 hcDAF-12 lit1-tk-luc reporter, luminescence; 0% DMSO, 100% Δ7-dafachronic acid. activation, % at 6.8 µM. hit rate 1.4% among 370,000;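 active = activation above the mean of all tested compounds plus 3 SD, cut at about 5.5% in these data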;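 also: 100% = response to 3 µM Δ7-dafachronic acid high control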
# hgDAF12 agonist – hgDAF-12 agonism, primary luciferase screen; HEK293 GAL4-hgDAF12 UAS-luciferase reporter, agonist luminescence; normalized to butyrate control; activation, % at 6.8 µM; hit rate 1.8% among 370,000;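 active = activation above a cutoff set at the mean of all screened compounds plus 3 SD, cut at about 10% in these data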;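 also: 0% = DMSO wells and 100% = sodium butyrate wells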
# DAX1 inh-2 – inhibitors of DAX1 repression of SF-1 activated StAR promoter; hit rate 1.1% among 370,000; inhibition, % at 6.8 µM; HEK293T StAR-luciferase reporter, SF-1/DAX-1 repression relief;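 active = inhibition above the mean over all tested compounds plus 3 SD, cut at about 3.6% in these data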;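 also: 0% = DAX-1 cells with DMSO and 100% = cells lacking DAX-1 with DMSO; higher inhibition means more luminescence from relief of DAX-1 repression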
# * hit, by the source's call; . = no result given; ! = not confirmed by another sample. A selection: hits, their analogues and other compounds. The true share with any hit is near 4.1%.
SMILES,DAX1 inh-1,ssDAF-12 act,hcDAF-12 act,hgDAF12 agonist,DAX1 inh-2
c1ccc(CNc2cncnc2)cc1,0,1.1*,1,-2,0
COc1ccc2[nH]c3c(c2c1)CCN[C@]31C(=O)N(C)c2ccc(Br)cc21,.,1.1*,4,-2,-1
CC(N=Cc1c(O)c2ccccc2oc1=O)C(=O)O (stereo unspecified),0,-1,0,11*,0
O=C(NNC(=O)c1cccs1)c1cccc(F)c1,-1,1.3*,2,-2,1
O=c1cc(N2CCc3ccccc32)[nH]c(=O)n1Cc1ccc(F)cc1,0,0,5.8*,0,0
CCOC(=O)Nc1ccc2c(c1)N(C(=O)OCCN(C)C)c1ccccc1CC2,5.1*!,-1,-1,1,1
CC(C)OC(=O)CSc1nnc(-c2ccc(C(C)(C)C)cc2)n1N,5.0*,-1,0,3,1
COc1cc(-c2nc3ccccc3c(=O)n2N)cc(OC)c1OC,-2,5.7*,-1,3,-1
CN(CC#Cc1ccccc1)C(N)=NC(=O)/C=C/c1ccccc1,.,-2,-2,-3,0
Cc1sc2ncnc(SCC(=O)NNC(=O)c3ccco3)c2c1C,0,-1,-2,-1,0
Cc1cc(C)c2nc(Cl)c(Cl)nc2c1,2,0,-1,-1,0
C=CCN(C(=O)CNC(=O)c1ccco1)C(C(=O)NC1CCCC1)c1cccs1 (stereo unspecified),1,-2,-2,-4,1
Cc1cc(-c2n[nH]c(=S)n2N=Cc2ccc(O)cc2)n[nH]1,.,-1,1,-1,-1
C=CCN(c1ccccc1)S(=O)(=O)c1cccc(C(=O)N2CC(C)CC(C)C2)c1 (stereo unspecified),-2,-2,-6,-3,-5
Nc1cc2c(cc1Br)-c1ccc(F)cc1C2O (stereo unspecified),2,1,3,12*,0
Cc1ccnc(NC(=O)CNC(=O)Cc2cccc3ccccc23)c1,3,1.3*,2,9,3
CCOc1ccc2nc(NC(=O)c3ccccn3)sc2c1,-4,-1,2,-6,-2
O=C(O)Cn1cc(/C=C/[N+](=O)[O-])c2ccccc21,-1,0.9*,4,3,1
CC1(C)Cc2c(c(N3CCOCC3)nc3sc(C(=O)Nc4cccc(Cl)c4)c(N)c23)CO1,0,-1,0,3,0
COc1ccc(S[C@]2(C(=O)N(C)C)CC(=O)N(C(=O)C3CC3)[C@@H]2c2ccc(OC)cc2)cc1,.,-1,0,-2,-2
Cc1ccc(NC(=O)Nc2ccccc2CC[N+](=O)[O-])cc1,.,0,5.8*,6,0
CCOC(=O)C1=C(C)N(CCCC(=O)O)C(=O)NC1c1ccc(Br)cc1 (stereo unspecified),.,-1,0,0,0
COCCCNc1oc(/C=C/c2ccccc2)nc1C#N,3,0,5,12*,3
O=C(O)c1cc(S(=O)(=O)NC(Cc2c[nH]c3ccccc23)C(=O)O)ccc1Cl (stereo unspecified),1,0.9*,5.9*,2,0
CSc1ccc(-c2csc(N3CCC(C(N)=O)CC3)n2)cc1,.,-1,0,8,.
SMILES,DAX1 inh-1,ssDAF-12 act,hcDAF-12 act,hgDAF12 agonist,DAX1 inh-2
CC(=O)c1ccc(-c2ccc(C(=O)N3CCCc4ccccc43)o2)cc1,1,1.8*,-1,5,1
O=C(CCN1C(=O)/C(=C\c2cccc(Br)c2)SC1=S)NCCCN1CCOCC1,1,-1,6.0*,1,0
Cc1c(C(=O)NCc2ccc3c(c2)OCCO3)sc(=O)n1Cc1ccc(S(=O)(=O)N(C)C)cc1,.,-2,-4,-3,-4
Cc1cccc(C(=O)NC2CCN(S(=O)(=O)c3ccccc3F)CC2)c1,4.3*,-2,-3,-2,0
COc1ccc(Cn2ccc3ccc(-c4ccc5ccn(C(=O)c6ccc(C)cc6)c5c4)cc32)cc1,.,-1,-2,1,-1
CC(C)C(=O)N/N=C/c1ccc(OCc2ccccc2)cc1,0,-1,0,5,-1
CCCCNC(=O)c1nc(-c2cccs2)oc1-c1ccc(Cl)cc1,.,0.9*,-1,3,-1
Cc1cc(C(=O)C(=O)N(C)C)c(C)n1-c1ccc(Cl)c(Cl)c1,-1,-1,-2,-4,-1
O=C(Nc1ccc(NC(=O)c2ccccc2F)cc1)c1cccs1,0,0,1,8,4.2*
CCC(C)(C)NC(=O)C(c1ccc(F)cc1)N(Cc1cccs1)C(=O)c1cnccn1 (stereo unspecified),0,-1,0,-1,-1
COc1ccc(C(C)(O)c2nc(-c3ccc4ccccc4c3)cs2)cc1 (stereo unspecified),.,-1,0,2,0
c1cnc2ncc3sccc3c2c1,0,-1,2,2,0
c1ccc2[nH]c(SCC3CCCCO3)nc2c1 (stereo unspecified),1,0,3,11*,2
O=C(/C(N=Nc1cccc(C(F)(F)F)c1)=C(/O)c1cccs1)C(F)(F)F,2,0,3,5,0
CCOC(=O)CNc1ncnc2nc[nH]c12,1,-1,-2,1,1
CC(C)C[C@H]1CN=C(Nc2ccccc2)N1CC1CCC(C(C)(C)C)CC1 (stereo partly specified),4.5*,.,.,.,.
CCOC(=O)[C@@]12CCCC=C1N(CCc1ccc(Cl)cc1)C(=O)[C@H]2CC(=O)N1CCSCC1,.,-1,-5,-3,-2
COc1ccccc1Cc1c(-c2ccc(F)cc2)nc2ccc(Br)cn12,.,1.3*,3,8,0
Cc1ccc(NS(=O)(=O)c2cc3c(cc2Cl)NC(=O)CO3)cc1C,.,-1,-1,-3,.
CCn1ccc(C(=O)Nc2ccc(Cl)cn2)n1,2,-1,2,9,4.2*
N#Cc1cccc(C#N)c1N1CCC(C#N)CC1,.,-1,-2,11*,0
C/C(=N\NC(=O)c1c(Br)c(C)nn1C)c1ccc(NC(=O)c2ccoc2C)cc1,2,-1,-1,12*,1
O=C(N/N=C/c1ccccc1OC(F)F)C1=COCCO1,-1,0,1,5,0
COCC(C)n1c(SCc2ccc(C(=O)OC)cc2)nc2ccccc2c1=O (stereo unspecified),-1,-2,-4,0,0
COc1cccc(/C=C2\SC(=S)N(CCC(=O)NNC(=O)c3ccccc3OC)C2=O)c1,0,1.0*,5,2,0
Cn1c(-c2ccc(C=O)s2)nc2ccccc21,0,0,3,12*,0
